In PubChem BioAssay (NCI):
“And” between values parts separate entries of the source, which are not always exact repeats. Identical values can stand only once. The panel holds about 83,000 compounds, 20% with a hit somewhere; the sample as a whole holds those more often.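 Each cell line was grown in a 96-well plate and treated with one concentration of compound for 48 hours. Values below 10 were considered active.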 Unmarked numbers belong to inactive results. The source made the active and inactive calls.

The compounds below were run on HL-60(TB) leukemia (assay: NCI-60 one-dose screen, 48 h (100 = growth as untreated, 0 = no growth, -100 = all killed)). Conditions: 10 µM unless noted.

Row | SMILES | growth
1 | Nc1ncnc2c1c(-c1ccc(Oc3ccccc3)cc1)nn2C[C@H]1SSC[C@@H]1O | -22.5% (active)
2 | Cc1nnc(/N=C2\NC(=O)/C(=C/c3ccc(N(C)C)cc3)S2)s1 | 99.6%
3 | CC/C(=C(/c1ccc(Cl)cc1)c1ccc(OCCN2CCCC2)cc1)c1ccc(OC)cc1 | 65.1%
4 | CC1(C)S(=O)(=O)OCCOS1(=O)=O | 95.6%
5 | O=C(O)CCC(=O)Nc1nnc(-c2ccccc2)s1 | 92.2%
6 | CN(CCn1sc(=O)n(Cc2ccccc2)c1=O)Cc1ccc2c(Cl)cc(Cl)c(O)c2n1 | 40.7%
7 | CN1C(=O)N(C)C2Nn3c(s/c(=C\c4ccc(Cl)cc4Cl)c3=O)=NC21 (centres undefined) | 41.5%
8 | COc1nc2c(cc1S(=O)(=O)c1ccccc1)CCc1c-2cnn1-c1cccc(Cl)c1 | 65.2%
9 | COc1ccc(-n2sc(=O)n(Cc3ccc(COC(=O)C(C)c4ccc(CC(C)C)cc4)cc3)c2=O)cc1 (centres undefined) | -43.3% (active)
10 | COc1cc(/C=C2\Oc3cc(OCCCN4CCCC4)ccc3C2=O)cc(OC)c1 | 72.5%
11 | COc1ccc(S(=O)(=O)N2CCOCC2)cc1NC(=O)c1[nH]c(C)c2c1CCCCC2=O | 99.6% and 15%
12 | CN1C(=O)N(C)C2Nn3c(s/c(=C\c4ccc(C(F)(F)F)cc4)c3=O)=NC21 (centres undefined) | 98.9%
13 | O=C(CCc1nnc(Cn2cnc3nc[nH]c3c2=O)o1)c1nc2ncccc2[nH]1 | 99.9%
14 | NC1=NC(c2ccccc2)C2=C(N1)/C(=C/c1ccccc1)CCC2 (centres undefined) | 80.7%
